# Measurements published in PubChem BioAssay (NCI).
# The panel holds about 83,000 compounds, 20% with a hit somewhere; the sample as a whole holds those more often.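 Each cell line was grown in a 96-well plate and treated with one concentration of compound for 48 hours. Values below 10 were considered active.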 Unmarked numbers belong to inactive results. Calls of active or inactive are those of the source.
# What was measured:
# Experiment in all cases: NCI-60 one-dose screen, 48 h (100 = growth as untreated, 0 = no growth, -100 = all killed)
# Settings in all cases: 10 µM unless noted
# HCT-15 colon = test system: HCT-15 colon
# HT29 colon = test system: HT29 colon
# SNB-75 CNS = test system: SNB-75 CNS
# SNB-19 CNS = test system: SNB-19 CNS
# U251 CNS = test system: U251 CNS
# PC-3 prostate = test system: PC-3 prostate
# SK-MEL-5 melanoma = test system: SK-MEL-5 melanoma
# UACC-62 melanoma = test system: UACC-62 melanoma
# LOX IMVI melanoma = test system: LOX IMVI melanoma
# SK-MEL-28 melanoma = test system: SK-MEL-28 melanoma
SMILES,growth (HCT-15 colon),growth (HT29 colon),growth (SNB-75 CNS),growth (SNB-19 CNS),growth (U251 CNS),growth (PC-3 prostate),growth (SK-MEL-5 melanoma),growth (UACC-62 melanoma),growth (LOX IMVI melanoma),growth (SK-MEL-28 melanoma)
O=C1NC(=C(Cl)Cl)/C(=N/S(=O)(=O)N2CCCCC2)N1,-79% (active),-75.8% (active),93.5%,60.9%,-45.1% (active),28.5%,82%,46.6%,-56.6% (active),-32.7% (active)
COc1cc(C(=O)c2c(N)ncn2-c2ccccc2)cc(OC)c1OC,82.6%,93.7%,90.7%,89.6%,95%,78.5%,89.5%,70.3%,91.9%,91.7%
Cn1cc(-c2nonc2-c2c[nH]c3ccc(F)cc23)c2cc(Br)ccc21,30.4%,20.9%,45.5%,58%,41.4%,44.2%,76.6%,52.9%,9.44% (active),73.2%
O=C(CCCCCCN1CC(=O)N2[C@@H](c3ccc(Cl)cc3)c3[nH]c4ccccc4c3C[C@H]2C1=O)NO,101%,76.6%,27.1%,67.1%,71.1%,,61.8%,34.5%,-63.6% (active),46.3%
Cc1ccc(/C=C(\C#N)C(=O)Nc2ncc(Cc3cc(Cl)ccc3Cl)s2)o1,59%,97%,-0.376% (active),27.6%,32.2%,,51.6%,6.39% (active),11.9%,88.9%
COC(=O)c1c2c(n3ccc(C)cc13)C(=O)c1ccccc1C2=O,53.6%,61.5%,109%,78.3%,77.3%,,28.5%,78.3%,58.3%,
C/C(C=O)=C\c1ccc2c(c1)OCO2,108%,110%,102%,111%,107%,104%,105%,105%,96.7%,124%
CCN(CC)CCCC(C)Nc1ccc2cc(OC)ccc2n1 (stereo not given),103%,106%,89.8%,106%,97.9%,,107%,108%,102%,
O=C(NCc1ccccc1O)c1cccc2ccccc12,68.9%,107%,66.5%,69.3%,81.6%,52.5%,60.1%,37.9%,79.6%,71.5%
O=C(CCC(=O)c1nc2ncccc2[nH]1)NN1C(=O)CSC1c1ccc(Cl)cc1 (stereo not given),102%,95.5%,84.7%,94.2%,95.2%,,104%,90.3%,91.4%,
NNC(=S)N/N=C/c1ccccn1,26.7%,36%,59.6%,48.3%,28.4%,,30.2%,20.7%,13.2%,56.3%
CN1C(=O)/C(=C/c2ccc(C(=O)Nc3ncc(Cc4ccc(F)cc4)s3)cc2)SC1=S,22.4%,29.5%,40.3%,60.5%,65.2%,,17.6%,9.34% (active),15.4%,58%
C(/C=C/c1ccccc1)=Nc1ccc(CCc2ccc(N=C/C=C/c3ccccc3)cc2)cc1,15.9%,36.4%,116%,88.1%,75%,71.7%,96.6%,73.6%,73.1%,109%
Cn1cc(-c2csc(-c3cn(C(=O)OC(C)(C)C)c4ccccc34)n2)c2ccnc(Cl)c21,39.1%,35.4%,46.8%,89.1%,34.1%,40.5%,81.4%,78.2%,52.8%,81.2%
CCN(CC)CCOc1nc2c3ccc(Cl)cc3nn2c2ccccc12,4.7% (active),15.2%,33.5%,24.2%,16.4%,,51.3%,9.05% (active),-47.2% (active),44.8%
Cc1ccc(-c2csc(NC(=O)N3CCN(c4cc5c(cc4F)c(=O)c(C(=O)O)cn5C4CC4)CC3)n2)cc1,9.36% (active),4.65% (active),31.5%,26.9%,15.4%,7.37% (active),-75.2% (active),3.86% (active),2.73% (active),35%
Cc1ccc(C(=O)c2ccc(CC(=O)N/N=C/c3ccc(O)cc3O)n2C)cc1,16.8%,64%,31.1%,49.4%,37.6%,61.1%,39.3%,29.8%,18.8%,46.4%
COc1cc2nc(Nc3cccc(F)c3)nc(Nc3cc(C)[nH]n3)c2cc1OC,-78.6% [20 µM] (active),-54.9% [20 µM] (active),-97.5% [20 µM] (active),-89.2% [20 µM] (active),-55.5% [20 µM] (active),,-90.1% [20 µM] (active),-95.7% [20 µM] (active),-82.3% [20 µM] (active),-99.3% [20 µM] (active)
C=C(CN1CC=CCC1)[C@@H]1CC[C@]2(CO)CC[C@]3(C)[C@H](CC[C@@H]4[C@@]5(C)CC[C@H](O)C(C)(C)[C@@H]5CC[C@]43C)[C@@H]12,92.2%,55.3%,108%,99.8%,88.3%,77.5%,96.2%,98%,99.8%,101%
c1ccc(CNc2ccc3nc(CCC4CCCCC4)[nH]c3c2)cc1,26.8%,13.8%,84.9%,80.4%,63.6%,,43.2%,59.6%,79.4%,80%
Cc1nc2sc(C(=O)Nc3ccccc3)c(N)c2cc1C(=O)/C=C/c1ccccc1,-32.1% (active),-63.9% (active),-14% (active),-40.8% (active),-71.7% (active),6.68% (active),11.7%,0.799% (active),-80% (active),30.9%
CN1CCN(CCCOc2ccc3ncnc(Nc4ccc(Oc5cccc(F)c5)c(Cl)c4)c3c2)CC1,-3.99% (active),-25.1% (active),52.1%,34.8%,8.27% (active),8.64% (active),-96.3% (active),-31.8% (active),-91.6% (active),-85.9% (active)
O=C1Nc2ccc(F)cc2/C1=N/c1nnc(Sc2ccccc2)s1,98.3%,105%,80.2%,105%,91.4%,91.7%,86.7%,88.8%,90.9%,116%
CCOC(=O)C1=C(C)N=C2SC=C(c3ccccc3)N2[C@H]1c1cn[nH]c1-c1ccc(Cl)cc1,24.6%,36.8%,73.8%,59.2%,31.2%,,49.7%,36.2%,5.54% (active),75.2%
Clc1nccc2c(-c3csc(-c4c[nH]c5ccccc45)n3)c[nH]c12,-39.6% (active),23.6%,41.4%,71.8%,20.9%,,55.8%,43.9%,28.2%,23.9%
NC(=O)c1c(NC(=O)c2ccc(Cl)cc2)sc2c1CCC(=O)C2,63.5%,62.5%,45.4%,71.1%,24%,15.5%,99.1%,61.9%,56.5%,99.2%
Cc1ccc2[nH]c(-c3ccc(S(C)(=O)=O)cc3)c(/C=N/N=C(N)N)c2c1,35.3%,16.7%,65.4%,57.1%,33.4%,39.9%,29.1%,41.5%,47.3%,71.2%
O=C(N/N=C/c1ccc(Cl)cc1Cl)c1ccc2nc(-c3ccc(Cl)cc3)[nH]c2c1,4.69% (active),1.67% (active),98.4%,4.35% (active),-15.2% (active),-24.9% (active),36.2%,16.8%,-55.9% (active),-9.23% (active)
